Assay outcomes deposited in PubChem BioAssay by Broad Institute.
The full list was thinned out, with hits kept by preference.
Tgondii IFNg: T. gondii growth inhibition with IFN-gamma, primary screen, cell-based. AID 1259416, 2018. 3.8% of 69,000 active. activity change, negative = inhibition, % (no concentration beside the values). Toxoplasma gondii growth in IFN-gamma-treated host cells; active compounds read low; in the data active = activity change below about -70%, passing the limit was not always enough;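 note: host cells are HeLa cells infected with Toxoplasma gondii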
The depositor's hits bear a star; i = inactive; ! = not active in a repeat.

SMILES | Tgondii IFNg
CCn1c(-c2cc(NC(=O)c3cncc(Br)c3)n[nH]2)cc2c(OC)cccc21 | -96.6*
CS(=O)(=O)NCc1cnc2n1CCN(C(=O)CC1CC1)CC2 | -2.0
c1ccc(CSc2nnc3c(n2)[nH]c2ccccc23)cc1 | -68.0
COc1ccc(S(=O)(=O)N2CC3(CN(C(=O)CN(C)C)[C@@H](CO)c4c3c3ccc(OC)cc3n4C)C2)cc1 | -27.9
Cc1oc(-c2ccc(C(=O)NCCN(C)C)cc2)nc1CN1CCc2ccccc21 | -111.8*
C=CCN(CC#Cc1ccccc1)Cc1ccc(O)c(Cl)c1 | 11.8
CC(C)(C)C1=NN2C(=N)CC(=O)N=C2S1 | 20.1
Cc1ccc(C2(O)CCN(C(=O)c3cccc4c3NCCC4)CC2)nc1 | 4.3
C/C=N/N(C)C=O | -4.1
CCc1ccc(S(=O)(=O)N2CCC3(CC2)Nc2ccccc2-n2cccc23)cc1 | -1.9
Cc1c(C(=O)NCCS(=O)(=O)N(C)C)sc2ccccc12 | 3.8
COc1ccc(CN(C)Cc2nc(-c3cccc(Cl)c3)oc2C)cc1OC | -7.1
O=C(c1cnccn1)N1CCC(F)(F)C2(CCN(c3ccccn3)C2)C1 (configuration not stated) | 177.2
CCc1oc2ccccc2c1-c1nccn1Cc1cnn(C)c1C | 24.1
COc1ccc(C(=O)O)cc1-c1cccc2ccnn12 | -5.8
CCOc1cc(CN2CCc3c(nc(-c4cccnc4)[nH]c3=O)C2)ccc1OCC(N)=O | 0.9
O=C(Oc1cccccc1=O)c1ccccc1 | 0.1
O=S(=O)(c1ccc(Cl)cc1)N1CCc2nc(-c3ccccc3)sc2C1 | 19.0
Cc1cc(=O)[nH]n(-c2ccccc2)c1=O | -48.8
CCN(Cc1ccc(S(C)(=O)=O)cc1)CC1CCOCC1 | 10.7
c1cncc(CN2CCN(Cc3nc(-c4ccc5c(c4)OCO5)no3)CC2)c1 | -12.6
C[C@]12CCC3c4ccc(O)cc4CCC3C1CC[C@@H]2OC(=O)CCC1CCCC1 (some centres not stated) | -72.1*!
CN1C(=O)CCc2cc(NC(=O)C3CCCC3)ccc21 | 11.8
Cn1cnnc1C1CCN(c2nc(-c3cccnc3)nc3c2cnn3C)CC1 | -46.2
Cn1cccc1C(=O)N1CCC2(CC(Nc3ncccn3)CO2)C1 (configuration not stated) | 0.2
SMILES | Tgondii IFNg
COc1ccc(Cl)cc1NC(=O)C1CCN(S(=O)(=O)c2ccc3[nH]c(=O)ccc3c2)CC1 | -66.7
Cc1ccc(NC(=O)N2CCC(c3nc(C(=O)N4CCCC4)c(C)o3)CC2)c(C)c1 | -77.4*
CO[C@@H]1CN(C)C(=O)c2cc(NC(=O)C3CCCCC3)ccc2OC[C@@H](C)N(Cc2cccnc2)C[C@H]1C | 0.8
COc1ccc2c(c1)C(C)=CC(C)(C)N2S(=O)(=O)c1ccc(Cl)cc1 | -93.1*
CS(=O)(=O)c1ccc(-n2ccnc2-c2ccccn2)cc1 | 2.8
Cc1ccc(Nc2nc(C(=O)Nc3ccc4c(c3)OCCO4)nc3ccccc23)cc1 | -56.0
COc1ccc2[nH]cc(CCN3CC(C(=O)Nc4cc(C)ccc4C)CC3=O)c2c1 (configuration not stated) | 147.4
CCCNC(=O)c1ccc(-c2nc(CN3CCc4ccccc43)c(C)o2)cc1 | 4.0
COc1ccc(CC(=O)N2CCC(c3nc(C(=O)N(C)C)c(C)o3)CC2)c(Cl)c1 | -24.2
C=CCn1c(=O)c(C(=O)Nc2ccc(C)cc2C)c(O)c2ccccc21 | 409.0
C=CCNc1nc(NCC=C)nc(N2CCN(C(c3ccc(F)cc3)c3ccc(F)cc3)CC2)n1 | -71.6*
CNC(=O)C[C@@H]1CO[C@@H]2CN(C(=O)N3CCCC3)C[C@@H]12 | 22.0
COc1ccc(CCN(C)CCc2ccc(OC)c(OC)c2)cc1OC | 4.6
COC(=O)c1cc2n(n1)CCN(C(=O)c1cc3cc(OC)ccc3[nH]1)C2 | 6.2
O=C(c1cccnc1Oc1ccccc1)N1CCN(C2c3ccccc3-c3ccccc32)CC1 | -33.7
CC(Cn1ccnc1)NCC1(N2CCOCC2)CCCCC1 (configuration not stated) | 11.3
Cc1ccc(NC(=O)c2ccc3c(c2)c(C)cn3C)c(-c2cc(C)[nH]n2)c1 | -48.5
CN(Cc1cc(-c2ccccc2)no1)Cc1cccc(F)c1F | 8.3
COCC(=O)N1CCCN(Cc2ccc(C(C)=O)cc2)CC1 | 0.5
Nc1ncn([C@@H]2O[C@H](CO)[C@@H](O)[C@H]2O)c(=O)n1 | -40.6
CC(C)N1C2CCN(C(=O)c3ccoc3)CC2C[C@H]1CN1CCCC1 (some centres not stated) | -0.5
O=c1ccc2cc3ccoc3cc2o1 | 8.1
O=C1CC(c2ccncc2)C2(CCN(c3ncccn3)CC2)N1 (configuration not stated) | 70.9
CCS(=O)(=O)N1Cc2nccn2CC(COc2cccnc2)C1 (configuration not stated) | 10.3
Cc1nccnc1-c1ccnn1C(=O)Nc1cc(Cl)cc(Cl)c1 | -81.7*
SMILES | Tgondii IFNg
Cc1cccc(NC(=O)N2CCc3nc(-c4ccccc4)sc3C2)c1 | -6.4
Cn1c(CSCCOc2ccccc2)nnc1SCc1ccc(Cl)cc1Cl | -43.1
CC1CCCCN1CCNC(=O)c1nc(-c2ccc(Cl)cc2)n2c1CCCCC2 (configuration not stated) | 6.3
CCc1nc(OCC(=O)Nc2cc(Cl)ccc2Cl)c2ccccc2n1 | -38.5
S=C(NCc1ccccc1)NCc1cccc(CNC(=S)NCc2ccccc2)c1 | -2.4
Cn1cc(C2=C(c3cn(CCCSC(=N)N)c4ccccc34)C(=O)NC2=O)c2ccccc21 | -77.0*
COc1cccc(-c2cc(C(=O)Nc3cnn(Cc4cccc(F)c4)c3)on2)c1 | -96.1*
Cc1cccc(C(=O)NCCc2sc(-c3ccccc3)nc2C)c1 | 425.7
O=C(NCCc1ccccc1F)N1CCCCC1CCN1CCOCC1 (configuration not stated) | 5.2
COCCNC(=O)c1ccc(-c2nc(CN3CCc4ccccc43)c(C)o2)cc1 | 160.0
Cc1ccccc1-c1ccc2c(c1)O[C@@H](CN(C)C(=O)Nc1ccc(C(F)(F)F)cc1)[C@H](C)CN([C@@H](C)CO)S2(=O)=O | -99.5*
COc1ccc2nc(CNC3CCN(CC(C)C)CC3)[nH]c2c1 | -7.2
O=C(Nc1cc(F)cc(F)c1)N1CCCC2(C1)Nc1cccnc1NC2=NC1CCCC1 (configuration not stated) | -86.4*
Cc1nc(-c2ccccc2)sc1C(=O)Nc1c(C)nc2ccccn2c1=O | 11.4
CN1C(=O)c2cc(NS(C)(=O)=O)ccc2OC[C@H]2O[C@H](CC(=O)N3CCOCC3)CC[C@@H]21 | 14.6
COc1cccc(N(Cc2nc(-c3ccccc3)oc2C)S(=O)(=O)c2ccccc2C)c1 | -54.9
CN1CCN(CCCN2c3ccccc3Sc3ccc(Cl)cc32)CC1 | 2.1
CC(C)(C)C1=NN(CC(=O)N2CCOCC2)C(=O)c2cc3ccccc3n2C1 | 42.9
Cc1ccc(S(=O)(=O)N2CCC3(CC2)CN(c2ccc4c(c2)OCO4)C3=O)cc1 | 2.1
Cc1cc(S(=O)(=O)c2ccc(Cl)cc2)sc1C(=O)NCC(O)c1ccccc1 (configuration not stated) | -32.2
